Experimental data reported in PubChem BioAssay.

Assay: FRG1 promoter luciferase signal modulators, primary screen, FRG1 inhibition for FSHD, cell-based, C2C12 myotubes, firefly/Renilla luciferase, luminescence (AID 1084)
Conditions: higher = more signal, called active from +8 up or from −8 down

z-score, inactive:
O=C1O[C@@H](c2ccccc2)[C@@H](c2ccccc2)N2[C@@H](c3ccc(O)cc3)[C@]3(C(=O)Nc4ccc(C#CC5=CCCCC5)cc43)[C@@H](C(=O)N3CCN(c4ncccn4)CC3)[C@H]12 0.795, CC(C)C[C@@H]1NC(=O)[C@H]2C[C@@H](C(=O)NCCCCCC[N+](C)(C)C)[C@@H](c3cccc(OCCO)c3)N2C1=O 4.18, CCOC(=O)C[C@H]1[C@H](OC(=O)c2ccccc2-c2ccccc2)[C@@H](NC(=O)c2ccc3ccccc3n2)c2cc(OCCCO)ccc2N1C(=O)c1ccc2ccccc2n1 0.075, C[C@H]1C2=C3C(CC[C@H]4C(OCc5ccc(F)cc5C(F)(F)F)OC[C@](C)([C@@H]34)N(C(=O)OC(C)(C)C)C2)C(CO)C1CO (stereo not given in full) 0.133, CCOc1cc(C(O)C2C=CC3C(=O)N(C)C(=O)C3N2N2CCCCC2)ccc1O (stereo not given) 0.133, C=C(COC)/C(=C/C[C@@H](OC(=O)c1ccncc1)c1cccc(OCCO)c1)c1cnc2ccccc2c1 0.589, C=C(CCCC)/C(=C/C[C@@H](OC(C)=O)c1ccc(CO)o1)c1cc(C(=O)OC)ccc1OC -0.129, CC(C)(C)OC(=O)CC[C@]1(C(=O)NCCN2CCOCC2)N=C(c2ccc(OCCCO)cc2)O[C@H]1c1ccccc1N=[N+]=[N-] 4.57, Cc1ccc(S[C@]2(C(=O)NCC(F)(F)F)CC(=O)N(Cc3ccccc3)[C@@H]2c2ccc(CO)cc2)cc1 -2.41, COc1ccc(C#Cc2ccc3c(c2)[C@]2(C(=O)N3)[C@H](C(=O)N3CCc4cc(OC)c(OC)cc4C3)[C@H]3C(=O)O[C@H](c4ccccc4)[C@H](c4ccccc4)N3[C@@H]2c2ccc(O)cc2)cc1 1.57, CN1C(=O)[C@@]2(CCS(=O)(=O)c3ccccc3)N=C(c3ccc(OCCCO)cc3)O[C@H]2c2ccccc21 -3.84, CC(C)C(=C=CC[C@@H](O)c1ccccc1OCCO)C[C@@H](O)COCc1ccccc1 -3.84, COc1ccc(C(O)C2C=CC3C(=O)N(Cc4ccccc4)C(=O)C3N2n2cnnc2)c2ccccc12 (stereo not given) 0.422, CCOC(=O)C[C@H]1[C@H](OC(=O)c2ccccc2-c2ccccc2)[C@@H](NC(=O)CC(C)C)c2cc(OCCCO)ccc2N1C(=O)c1ccc2ccccc2n1 0.0832, C=CC[C@H](OC(=O)Nc1ccc(OC)cc1)c1ccc(O)c2ccccc12 6.36, COc1ccc(C(O)C2C=CC3C(=O)N(c4ccccc4)C(=O)C3N2Nc2ccccc2)cc1OCc1ccccc1 (stereo not given) 0.0678, O=C1NC(=O)C2C1C=CC(C(O)c1cc(C(F)(F)F)cc(C(F)(F)F)c1)N2Nc1ccc(Cl)cc1Cl (stereo not given) -0.166, C=CCC(OC(C)=O)[C@@H]1[C@@H](N(Cc2cc3ccccc3o2)C(=O)Cc2ccc(F)cc2)c2cc(OCCCO)ccc2N1C(=O)c1ccc2ccccc2n1 (stereo not given in full) -0.591, COCCOC(=O)N1C(=O)[C@@]2(c3cc(C#CC4=CCCCC4)ccc31)[C@H](c1ccc(O)cc1)N1[C@H](c3ccccc3)[C@H](c3ccccc3)OC(=O)[C@H]1[C@@H]2C(=O)Nc1nc2ccccc2s1 1.53, COCCOC(=O)N1C(=O)[C@@]2(c3cc(C#CC4(O)CCCCCC4)ccc31)[C@H](C(N)=O)[C@H]1C(=O)O[C@H](c3ccccc3)[C@H](c3ccccc3)N1[C@@H]2c1ccc(O)cc1 0.116, COC(=O)[C@H](Cc1ccccc1)N1CC(/C=C/C2CC2)=C[C@@H]1[C@@H](O)Cc1ccccc1 -1.09, C=C(/C(=C/C[C@@H](OC(=O)c1ccncc1)c1ccccc1OCCO)c1cc(C(=O)OC)ccc1OC)C(C)C -1.31, COc1cc(CO)cc(I)c1O[C@H]1C=C(C(=O)NCCO)C[C@@H](N(Cc2ccc(F)cc2)C(=O)C2CCCO2)[C@@H]1O (stereo not given in full) -0.851, NC(=O)NCC#Cc1ccc2c(c1)[C@]1(C(=O)N2)[C@H](c2ccc(O)cc2)N2[C@H](c3ccccc3)[C@H](c3ccccc3)OC(=O)[C@H]2[C@@H]1C(=O)Nc1nc2ccccc2s1 0.63, CCOC(=O)C1=CC[C@@H](c2cc(Cl)ccc2Cl)N(S(=O)(=O)c2ccc(C)cc2)[C@H]1c1ccc(OC)cc1 -1.69, COc1ccc(NN2C(C(O)c3ccccn3)C=CC3C(=O)N(C4CCCCC4)C(=O)C32)cc1 (stereo not given) 3.21, COc1ccc([Si](C)(C)[C@H]2[C@H](CCO)O[C@@]3(C(=O)N(Cc4cccc(N5CCCCC5=O)c4)c4ccccc43)[C@@H]2C)cc1 -2.32, CCCC[C@@H]1C[C@H]1[C@@H](NC(=O)c1cccnc1)c1ccc(-c2ccccc2)cc1 -0.781, C=CCNC(=O)[C@@H]1[C@H]2C(=O)O[C@H](c3ccccc3)[C@H](c3ccccc3)N2[C@H](c2ccc(OCCO)cc2)[C@@]12C(=O)N(C(=O)OCCOC)c1ccc(C#CC3=CCCCC3)cc12 0.223, CC(C)NC(=O)[C@@]1(C)c2ccccc2C(=O)N(C(C)C)[C@H]1c1ccc(CO)cc1 -0.639, COCCOC(=O)N1C(=O)[C@@]2(c3cc(C#CC4(O)CCCCCC4)ccc31)[C@H](c1ccccc1OCCO)N1[C@H](c3ccccc3)[C@H](c3ccccc3)OC(=O)[C@H]1[C@@H]2C(N)=O -1.17, O=C1c2ccccc2[C@](Cc2ccccc2I)(C(=O)NCc2ccccc2)[C@H](c2ccc(CO)cc2)N1C1CCCCC1 -1.6, COC(=O)[C@@]1(Cc2ccc(OC)cc2)[C@H]2c3cc(C(=O)N(C)C)n(Cc4ccccc4)c3C[C@H]2CN1C(=O)c1ccccc1 -1.53, COC(=O)[C@]1(CCS(=O)(=O)c2ccccc2)N=C(c2ccc(OCCCO)cc2)O[C@@H]1c1ccccc1CN=[N+]=[N-] -1.96, CC(C)(C)OC(=O)CC[C@]1(C(=O)N2CCOCC2)N=C(c2ccc(OCCCO)cc2)O[C@H]1c1ccccc1 -2.64
